Rows were chosen to be rich in hits. Some 19% of all compounds tested hit in one or more screens of this group.
TDP1 block: qHTS Assay for Inhibitors of Tyrosyl-DNA Phosphodiesterase (TDP1); actives 0.28% (n = 350,000); Potency, µM (titrated, usually from 130 µM), hits mostly inhibitors; recombinant TDP1, AlphaScreen DNA substrate cleavage; Tyrosyl-DNA phosphodiesterase 1 (Homo sapiens), Q9NUW8; AID 485290, 2010; note: nearly all actives have a fitted effect of over 40% in size
Target sequence (Q9NUW8 whole entry, looked up): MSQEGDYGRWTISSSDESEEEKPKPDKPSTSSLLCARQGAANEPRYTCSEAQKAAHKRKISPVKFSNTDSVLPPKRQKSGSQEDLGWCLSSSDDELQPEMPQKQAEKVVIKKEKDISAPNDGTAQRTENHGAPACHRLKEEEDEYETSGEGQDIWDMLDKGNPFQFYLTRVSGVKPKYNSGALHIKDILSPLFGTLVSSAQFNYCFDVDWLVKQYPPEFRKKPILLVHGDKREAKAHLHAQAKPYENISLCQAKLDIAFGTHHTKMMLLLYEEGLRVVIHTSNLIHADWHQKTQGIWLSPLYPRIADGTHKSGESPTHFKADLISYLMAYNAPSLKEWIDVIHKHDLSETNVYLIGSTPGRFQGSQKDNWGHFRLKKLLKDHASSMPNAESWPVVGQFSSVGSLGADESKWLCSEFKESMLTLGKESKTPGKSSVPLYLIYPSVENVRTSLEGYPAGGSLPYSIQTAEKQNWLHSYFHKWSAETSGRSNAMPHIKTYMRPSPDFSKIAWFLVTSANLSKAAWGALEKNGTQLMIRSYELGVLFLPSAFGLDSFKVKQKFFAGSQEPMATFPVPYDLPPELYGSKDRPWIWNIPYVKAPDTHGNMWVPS
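Recombinant E. coli-expressed Tdp1 (1 nM) preincubated with compound 15 min at RT, then 5'-biotin/3'-phosphotyrosine-FITC DNA substrate (15 nM) added for 5 min. AlphaScreen beads (10 ug/ml) added, 10 min RT; tyrosine-FITC cleavage read as signal loss.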
TGFb SMAD3 inh: qHTS for Inhibitors of TGF-b; HepG2 CAGA-GFP TGF-b/SMAD3 reporter, GFP fluorescence, 18 h; TGF-beta stimulated, 500 pg/mL final; Potency, µM (series often up to 46.1 µM), most hits filed as inhibitors; actives 1.2% (n = 410,000); note: nearly all actives have a fitted effect of over 65% in size
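Cell-based qHTS in HEPG2 carrying a CAGA-GFP Smad reporter; compounds added before 500 pg/mL final TGF-beta, 18 h incubation at 37 degrees C, GFP fluorescence quantified per cell by imaging cytometry.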
TDP1 cell noCPT: qHTS for Inhibitors of human tyrosyl-DNA phosphodiesterase 1 (TDP1): qHTS in cells in absence of CPT. DT40 Tdp1-/- hTDP1 cells, no CPT, ATP luminescence, 48 h. actives 15% (n = 420,000). AID 686978, 2013. Potency, µM (doses to about 46.2 µM), most hits filed as inhibitors; note: nearly all actives have a fitted effect of over 55% in size
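Growth of hTDP1-complemented DT40 Tdp1-knockout cells is measured by ATP luminescence after at least 48 hr compound exposure at 37 °C, with DMSO substituting for the 20 nM CPT used in the parallel screen.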
IL1B secr inh: qHTS for Inhibitors of Inflammasome Signaling: IL-1-beta AlphaLISA Primary Screen; THP-1 LPS/ATP IL-1B secretion, AlphaLISA, 16 h; hits give low values; activity change, % at 57.5 µM; actives 4.7% (n = 360,000); in the data active = activity change below about -50%; inconclusive = mostly about -30% to -49%
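Secreted IL-1B measured by AlphaLISA bead assay after 16 h compound exposure of THP-1 cells; compounds (final up to 57.5 uM) added 1 h before LPS (250 ng/mL) and ATP (1.25 mM) stimulation; lower signal means less secretion.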
TDP1 cell CPT: qHTS for Inhibitors of human tyrosyl-DNA phosphodiesterase 1 (TDP1): qHTS in cells in presence of CPT; chicken DT40 Tdp1-/-;hTDP1 cells + 20 nM CPT, ATP luminescence, 48 h; Potency, µM (highest dose often 46.2 µM), usual class: inhibitors; actives 12% (n = 420,000); AID 686979, 2013; note: nearly all actives have a fitted effect of over 55% in size
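Cell growth measured by CellTiter-Glo luminescence after a minimum 48 h, 37 C compound exposure with 20 nM CPT in Tdp1-knockout DT40 cells stably expressing hTDP1, seeded 400/well; qHTS titration format.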
HepG2 tox: qHTS for Inhibitors of TGF-b: Cytotox Counterscreen; HepG2 CAGA-GFP viability, ATP luminescence, 18 h; Potency, µM (highest dose often 46.1 µM), usual class: cytotoxic; actives 0.76% (n = 410,000); AID 588856, 2011
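CellTiter-Glo luminescence gave cytotoxicity after 18 hours at 37 degrees C. The cells were HepG2 CAGA-GFP in 1% FBS DMEM, stimulated with 500 pg/mL TGF-beta after compound addition. %Activity was normalised to no-cell wells (complete cell-killing) and DMSO (no toxicity), and curves were fitted and classified.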
Numbers stand for hits; ! = not active in a repeat; [ ] = another dose, or the depositor's remark. Unless noted, calls come from the whole dose curve; as a rule, active = well fitted curve in the direction sought with a large enough effect; inconclusive = small, poorly fitted or top-dose-only effect, or another doubt; inactive = no such curve, though single readings can be large; an effect the other way counts as inactive or inconclusive.

Screening COc1ccc(Cl)cc1NC(=O)CSC1=Nc2ccccc2C2=NC(CCC(=O)NCc3ccc(F)cc3)C(=O)N12 (configuration not stated) returned TDP1 block inactive, TGFb SMAD3 inh inactive, TDP1 cell noCPT 16.4µM, TDP1 cell CPT 23.1µM and HepG2 tox inactive.
`CCCNC(=O)Cn1nc(-c2ccc(C)cc2)c2cnc3ccc(CC)cc3c21` gave TDP1 block inactive, TGFb SMAD3 inh inactive, TDP1 cell noCPT inactive, TDP1 cell CPT inactive and HepG2 tox inactive.
Screening Cc1ccccc1C1(CC(=O)N2CCCCC2c2cccnc2)CC(=O)N(C2CCCC2)C1=O (configuration not stated) returned TDP1 cell noCPT inconclusive and TDP1 cell CPT inactive[9.04 µM].
Screening COc1ccc(C)cc1NC(=O)c1c(C(=O)Nc2cccc(C)c2C)sc2nc(C)cc(=O)n12 returned TDP1 block inactive, TGFb SMAD3 inh inactive, TDP1 cell noCPT inactive, TDP1 cell CPT inactive and HepG2 tox inactive.
Screening O=C(N1CCN(c2ccccn2)CC1)N1c2ccccc2Sc2ccccc21 returned TDP1 block inactive, TGFb SMAD3 inh inconclusive, TDP1 cell noCPT 0.92µM, IL1B secr inh inactive, TDP1 cell CPT 0.73µM and HepG2 tox inactive.
Cn1c2ccccc2c2nnc(SCCOc3ccccc3)nc21 was read as TGFb SMAD3 inh inactive, TDP1 cell noCPT inconclusive, TDP1 cell CPT inconclusive and HepG2 tox inactive.
Screening CCN(CC)c1ccc(/C=C(/C#N)c2nc3ccc(C)cc3[nH]2)c(OC(C)C)c1 returned TDP1 block inactive, TGFb SMAD3 inh inactive, TDP1 cell noCPT 21µM, IL1B secr inh inconclusive, TDP1 cell CPT 15µM and HepG2 tox inactive.
For COc1ccc2cc(C(=O)C3CCCN(C(=O)Cc4c(C)noc4C)C3)ccc2c1 (configuration not stated) the results were TDP1 block inactive, TGFb SMAD3 inh inactive, TDP1 cell noCPT 21µM, IL1B secr inh inactive, TDP1 cell CPT 23µM and HepG2 tox inactive.
Screening CC(=O)Nc1ccc(NC(=O)C/C(C)=N/NC(=O)c2cccc3ccccc23)cc1 returned TDP1 block inactive, TGFb SMAD3 inh inactive, TDP1 cell noCPT inactive, IL1B secr inh inactive, TDP1 cell CPT inactive and HepG2 tox inactive.
Screening O=C(c1ccccc1)N1N=C(c2ccco2)CC1c1cccs1 (configuration not stated) returned TGFb SMAD3 inh inactive, TDP1 cell noCPT 21µM, IL1B secr inh inactive, TDP1 cell CPT inconclusive and HepG2 tox inactive.
`CCCCc1nn2c(=O)cc(COC(=O)c3ccc(NC(=O)CCc4ccccc4)cc3)nc2s1` gave TDP1 block inactive, TGFb SMAD3 inh inactive, TDP1 cell noCPT inactive, TDP1 cell CPT inactive and HepG2 tox inactive.
For COc1cc(OC)c2cc(C(=O)N/N=C/c3ccccc3O)[nH]c2c1 the results were TGFb SMAD3 inh inactive, TDP1 cell noCPT 4.6µM, IL1B secr inh inactive, TDP1 cell CPT 4.6µM and HepG2 tox inactive.
For NC(=O)COc1ccc(Nc2nnc(-c3ccc(O)cc3)c3ccccc23)cc1 the results were TDP1 block inactive, TGFb SMAD3 inh inactive, TDP1 cell noCPT inactive, IL1B secr inh inactive, TDP1 cell CPT inactive and HepG2 tox inactive.
`Cc1cc(N/N=C/c2ccccc2O)nc(N2CCOCC2)n1` gave TDP1 block inactive, TGFb SMAD3 inh inactive, TDP1 cell noCPT inconclusive, IL1B secr inh inconclusive, TDP1 cell CPT inactive and HepG2 tox inactive.
Screening Cc1ccc(C)c(N2CCN(C(=O)CN3C(=S)NC(C)(C)CC3C)CC2)c1 (configuration not stated) returned TDP1 block inactive, TGFb SMAD3 inh inconclusive, TDP1 cell noCPT 23.1µM, IL1B secr inh inactive, TDP1 cell CPT 23.1µM and HepG2 tox inactive.
`COc1ccc(NC(=S)NC(NC(=O)c2cccc(C)c2)C(Cl)(Cl)Cl)c([N+](=O)[O-])c1` (configuration not stated) gave TDP1 block inactive, TGFb SMAD3 inh inactive, TDP1 cell noCPT inconclusive, IL1B secr inh inactive, TDP1 cell CPT inconclusive and HepG2 tox inactive.
COCCn1c(C(=O)N2CCCC2)cc2c1C[C@H]1CN(C(=O)c3ccccc3)[C@@](Cc3ccc(F)cc3)(C(=O)OC)[C@@H]21 was read as TDP1 block inactive, TGFb SMAD3 inh inconclusive, TDP1 cell noCPT inconclusive, IL1B secr inh inactive, TDP1 cell CPT inactive and HepG2 tox inactive.
O=C1c2cccc3c(N4CCCCC4)ccc(c23)C(=O)N1c1ccc(O)cc1 was read as TDP1 block inactive, TGFb SMAD3 inh inactive, TDP1 cell noCPT 23µM, IL1B secr inh inactive, TDP1 cell CPT inconclusive and HepG2 tox inactive.
`CN(C)c1ccc(/C=C/c2ccnc3c(-c4ccccc4)cccc23)cc1` gave TGFb SMAD3 inh inactive, TDP1 cell noCPT inconclusive, TDP1 cell CPT 11µM and HepG2 tox inactive.
CCOC(=O)c1ccc(NC(=O)c2cn3c4c(ccc(Cl)c4c2=O)OC(C)C3)cc1 (configuration not stated) was read as TDP1 block inactive, TGFb SMAD3 inh inactive, TDP1 cell noCPT inactive, TDP1 cell CPT inactive and HepG2 tox inactive.
For COc1ccc(Cc2c(-c3ccc(C)cc3)nc3c(C)cc(Br)cn23)c(C)c1 the results were TGFb SMAD3 inh inactive, TDP1 cell noCPT inconclusive, IL1B secr inh inactive, TDP1 cell CPT inconclusive and HepG2 tox inactive.
Cc1cccc(C)c1NC(=O)Cn1cc(C=O)c2ccccc21 was read as TDP1 block inactive, TGFb SMAD3 inh inactive, TDP1 cell noCPT 8.2µM, IL1B secr inh inactive, TDP1 cell CPT 21µM and HepG2 tox inactive.
CN(C)c1ccc(O)c2c1C[C@H]1C[C@H]3[C@H](N(C)C)C(=O)C(C(N)=O)=C(O)[C@@]3(O)C(=O)C1=C2O was read as TDP1 cell noCPT 21µM! and TDP1 cell CPT 6.5µM.
CCc1ccc2nc(N3CCN(C(=O)c4ccco4)CC3)sc2c1 was read as TDP1 block inactive, TGFb SMAD3 inh inactive, TDP1 cell noCPT inconclusive, TDP1 cell CPT inconclusive and HepG2 tox inactive.
Screening Cc1cc(SCC(=O)N2CCC(c3noc4ccc(F)cc34)CC2)nc2ccccc12 returned TDP1 block inactive, TGFb SMAD3 inh inactive, TDP1 cell noCPT inconclusive, IL1B secr inh inconclusive, TDP1 cell CPT 23.1µM and HepG2 tox inactive.
For O=C(c1cccc(F)c1)N1CCCC(C(=O)N2CCCCCC2)C1 (configuration not stated) the results were TGFb SMAD3 inh inactive, TDP1 cell noCPT inactive, IL1B secr inh inactive, TDP1 cell CPT inactive and HepG2 tox inactive.
